# Measurements reported in publication PMC5540273 (PLoS ONE, 2017).
# Like-named read-outs stand apart in the source and are kept apart here.
# What was measured:
# [1] = test system: FLT1; conditions: concentration: 1 μM, replicates: in singlicate; n = 1
# [2] = test system: FLT3-autoinhibited; conditions: concentration: 1 μM, replicates: in singlicate; n = 1
# [3] = test system: FLT3; conditions: concentration: 1 μM, replicates: in singlicate; n = 1
# [4] = test system: FLT4; conditions: concentration: 1 μM, replicates: in singlicate; n = 1
# [5] = test system: FRK; conditions: concentration: 1 μM, replicates: in singlicate; n = 1
# [6] = test system: FYN; conditions: concentration: 1 μM, replicates: in singlicate; n = 1
# [7] = test system: GAK; conditions: concentration: 1 μM, replicates: in singlicate; n = 1
# [8] = test system: T1, GCN2(Kin.Dom.2,S808G); conditions: concentration: 1 μM, replicates: in singlicate; n = 1
# T1 construct: gene EIF2AK4
# [9] = test system: GRK1; conditions: concentration: 1 μM, replicates: in singlicate; n = 1
# [10] = test system: T2, GRK2; conditions: concentration: 1 μM, replicates: in singlicate; n = 1
# T2 construct: gene ADRBK1
# [11] = test system: T3, GRK3; conditions: concentration: 1 μM, replicates: in singlicate; n = 1
# T3 construct: gene ADRBK2
# [12] = test system: GRK4; conditions: concentration: 1 μM, replicates: in singlicate; n = 1
# [13] = test system: GRK7; conditions: concentration: 1 μM, replicates: in singlicate; n = 1
# [14] = test system: GSK3A; conditions: concentration: 1 μM, replicates: in singlicate; n = 1
# [15] = test system: GSK3B; conditions: n = 1
# [16] = test system: T4, HASPIN; conditions: concentration: 1 μM, replicates: in singlicate; n = 1
# T4 construct: gene GSG2
# [17] = test system: HCK; conditions: concentration: 1 μM, replicates: in singlicate; n = 1
# [18] = test system: HIPK1; conditions: concentration: 1 μM, replicates: in singlicate; n = 1
# [19] = test system: HIPK2; conditions: concentration: 1 μM, replicates: in singlicate; n = 1
# [20] = test system: HIPK3; conditions: concentration: 1 μM, replicates: in singlicate; n = 1
# [21] = concentration: 1 μM, replicates: in singlicate
# 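Also: KINOMEscan kinase panel screen.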
compound,measurement,setting,value
O=C(Nc1n[nH]c2nc(-c3ccco3)c(Br)cc12)C1CCN(Cc2ccccc2)C1.O=C(O)[C@H](O)[C@@H](O)C(=O)O (centres unmarked) [SB-742034],%Inh,[1],0%
same,%Inh,[2],10%
same,%Inh,[3],7%
same,%Inh,[4],6%
same,%Inh,[5],0%
same,%Inh,[6],0%
same,%Inh,[7],8%
same,%Inh,[8],0%
same,%Inh,[9],42%
same,%Inh,[10],0%
same,%Inh,[11],0%
same,%Inh,[12],11%
same,%Inh,[13],42%
same,%Inh,[14],97.8%
same,%Inh,[15]; 1 µM,72%
same,%Inh,[16],0%
same,%Inh,[17],7%
same,%Inh,[18],30%
same,%Inh,[19],32%
same,%Inh,[20],25%
O=C1NC(=O)C(c2ccc(Cl)cc2)=C1Nc1cccc(Cl)c1 [SB-317651],%Inh,[1],0%
same,%Inh,[2],11%
same,%Inh,[3],0%
same,%Inh,[4],0%
same,%Inh,[5],0%
same,%Inh,[6],0%
same,%Inh,[7],0%
same,%Inh,[8],2%
same,%Inh,[9],11%
same,%Inh,[10],0%
same,%Inh,[11],0%
same,%Inh,[12],21%
same,%Inh,[13],30%
same,%Inh,[14],0%
same,%Inh,[15]; 1 µM,15%
same,%Inh,[16],0%
same,%Inh,[17],0%
same,%Inh,[18],19%
same,%Inh,[19],34%
same,%Inh,[20],0%
CSc1ccc(-c2nc3n(c2-c2ccncc2)CCC3)cc1 [SKF-105561],%Inh,[1],7%
same,%Inh,[2],7%
same,%Inh,[3],8%
same,%Inh,[4],0%
same,%Inh,[5],0%
same,%Inh,[6],0%
same,%Inh,[7],10%
same,%Inh,[8],2%
same,%Inh,[9],8%
same,%Inh,[10],0%
same,%Inh,[11],28%
same,%Inh,[12],5%
same,%Inh,[13],0%
same,%Inh,[14],0%
same,%Inh,[15]; [21],20%
same,%Inh,[16],35%
same,%Inh,[17],7%
same,%Inh,[18],0%
same,%Inh,[19],0%
same,%Inh,[20],6%
Cc1c(Cn2c3ccccc3n3c(=O)cc(N4CCOCC4)nc23)cccc1C(F)(F)F [GSK2306394],%Inh,[1],27%
same,%Inh,[2],17%
same,%Inh,[3],11%
same,%Inh,[4],18%
same,%Inh,[5],0%
same,%Inh,[6],20%
same,%Inh,[7],18%
same,%Inh,[8],5%
same,%Inh,[9],0%
same,%Inh,[10],0%
same,%Inh,[11],0%
same,%Inh,[12],0%
same,%Inh,[13],0%
same,%Inh,[14],13%
same,%Inh,[15]; [21],18%
same,%Inh,[16],0%
same,%Inh,[17],0%
same,%Inh,[18],0%
same,%Inh,[19],0%
same,%Inh,[20],16%
Cc1cccc2c(-c3ccncn3)c(-c3ccc(F)cc3)nn12 [GW515532],%Inh,[1],32%
same,%Inh,[2],12%
same,%Inh,[3],0%
same,%Inh,[4],10%
same,%Inh,[5],0%
same,%Inh,[6],1%
same,%Inh,[7],76%
same,%Inh,[8],18%
same,%Inh,[9],3%
same,%Inh,[10],0%
same,%Inh,[11],0%
same,%Inh,[12],12%
same,%Inh,[13],0%
same,%Inh,[14],1%
same,%Inh,[15]; [21],0%
same,%Inh,[16],21%
same,%Inh,[17],0%
same,%Inh,[18],0%
same,%Inh,[19],0%
same,%Inh,[20],0%
Nc1ncnc2occ(-c3ccc4c(c3)CCN4C(=O)Cc3cc(F)ccc3F)c12 [GSK2645446],%Inh,[1],6%
same,%Inh,[2],0%
same,%Inh,[3],0%
same,%Inh,[4],1%
same,%Inh,[5],0%
same,%Inh,[6],0%
same,%Inh,[7],0%
same,%Inh,[8],0%
same,%Inh,[9],0%
same,%Inh,[10],0%
same,%Inh,[11],0%
same,%Inh,[12],0%
same,%Inh,[13],0%
same,%Inh,[14],0%
same,%Inh,[15]; [21],2%
same,%Inh,[16],0%
same,%Inh,[17],0%
same,%Inh,[18],0%
same,%Inh,[19],0%
same,%Inh,[20],0%
CC(=O)c1cccc(NC(=O)NC2CCN(c3ccnc(Nc4ccc(F)cc4)n3)C2)c1 (centres unmarked) [GSK1379710],%Inh,[1],27%
same,%Inh,[2],11%
same,%Inh,[3],0%
same,%Inh,[4],12%
same,%Inh,[5],0%
same,%Inh,[6],27%
same,%Inh,[7],5%
same,%Inh,[8],0%
same,%Inh,[9],0%
same,%Inh,[10],10%
same,%Inh,[11],49%
same,%Inh,[12],0%
same,%Inh,[13],0%
same,%Inh,[14],32%
same,%Inh,[15]; [21],4%
same,%Inh,[16],26%
same,%Inh,[17],2%
same,%Inh,[18],0%
same,%Inh,[19],0%
same,%Inh,[20],7%
CC(=O)c1c(C)c2cnc(Nc3ccc(N4CCNCC4)cn3)nc2n(C2CCCC2)c1=O,%Inh,[1],0%
same,%Inh,[2],0%
same,%Inh,[3],0%
same,%Inh,[4],0%
same,%Inh,[5],7%
same,%Inh,[6],0%
same,%Inh,[7],0%
same,%Inh,[8],0%
same,%Inh,[9],10%
same,%Inh,[10],0%
same,%Inh,[11],9%
same,%Inh,[12],7%
same,%Inh,[13],8%
same,%Inh,[14],0%
same,%Inh,[15]; [21],0%
same,%Inh,[16],0%
same,%Inh,[17],0%
same,%Inh,[18],20%
same,%Inh,[19],0%
same,%Inh,[20],0%
COc1cccc(C2=C(Nc3cc(Cl)c(O)c(Cl)c3)C(=O)NC2=O)c1 [SB-390767],%Inh,[1],20%
same,%Inh,[2],0%
same,%Inh,[3],0%
same,%Inh,[4],10%
same,%Inh,[5],20%
same,%Inh,[6],30%
same,%Inh,[7],100%
same,%Inh,[8],0%
same,%Inh,[9],3%
same,%Inh,[10],0%
same,%Inh,[11],28%
same,%Inh,[12],1%
same,%Inh,[13],0%
same,%Inh,[14],44%
same,%Inh,[15]; 1 µM,33%
same,%Inh,[16],0%
same,%Inh,[17],0%
same,%Inh,[18],0%
same,%Inh,[19],0%
same,%Inh,[20],20%
O=C(Nc1n[nH]c2nc(-c3cccs3)c(Br)cc12)C1CC1 [SB-735297],%Inh,[1],8%
same,%Inh,[2],19%
same,%Inh,[3],81%
same,%Inh,[4],0%
same,%Inh,[5],0%
same,%Inh,[6],0%
same,%Inh,[7],0%
same,%Inh,[8],0%
same,%Inh,[9],10%
same,%Inh,[10],0%
same,%Inh,[11],0%
same,%Inh,[12],0%
same,%Inh,[13],17%
same,%Inh,[14],93.8%
same,%Inh,[15]; 1 µM,52%
same,%Inh,[16],0%
same,%Inh,[17],0%
same,%Inh,[18],27%
same,%Inh,[19],58%
same,%Inh,[20],11%
CC(C)c1cc(-c2ccc3c(N)n[nH]c3c2)nc(N)n1 [GSK2250882],%Inh,[1],4%
same,%Inh,[2],0%
same,%Inh,[3],0%
same,%Inh,[4],0%
same,%Inh,[5],0%
same,%Inh,[6],22%
same,%Inh,[7],13%
same,%Inh,[8],0%
same,%Inh,[9],0%
same,%Inh,[10],0%
same,%Inh,[11],0%
same,%Inh,[12],10%
same,%Inh,[13],0%
same,%Inh,[14],0%
same,%Inh,[15]; [21],0%
same,%Inh,[16],83%
same,%Inh,[17],0%
same,%Inh,[18],15%
same,%Inh,[19],0%
same,%Inh,[20],9%
Cc1ccc(NC(=O)Nc2ccccc2F)cc1-c1ccc(C(=O)Nc2ccncc2)cc1 [GSK1398477],%Inh,[1],45%
same,%Inh,[2],0%
same,%Inh,[3],13%
same,%Inh,[4],34%
same,%Inh,[5],72%
same,%Inh,[6],40%
same,%Inh,[7],24%
same,%Inh,[8],28%
same,%Inh,[9],0%
same,%Inh,[10],0%
same,%Inh,[11],0%
same,%Inh,[12],30%
same,%Inh,[13],0%
same,%Inh,[14],25%
same,%Inh,[15]; [21],3%
same,%Inh,[16],0%
same,%Inh,[17],0%
same,%Inh,[18],0%
same,%Inh,[19],0%
same,%Inh,[20],10%
CNc1nc(-c2ccc3c(N)n[nH]c3c2)cc(N2C[C@@H](C(=O)Nc3ccccc3)CC[C@H]2C)n1 [GSK2298859],%Inh,[1],35%
same,%Inh,[2],0%
same,%Inh,[3],0%
same,%Inh,[4],12%
same,%Inh,[5],0%
same,%Inh,[6],2%
same,%Inh,[7],0%
same,%Inh,[8],0%
same,%Inh,[9],100%
same,%Inh,[10],0%
same,%Inh,[11],0%
same,%Inh,[12],0%
same,%Inh,[13],0%
same,%Inh,[14],26%
same,%Inh,[15]; [21],0%
same,%Inh,[16],13%
same,%Inh,[17],0%
same,%Inh,[18],0%
same,%Inh,[19],0%
same,%Inh,[20],1%
COC(=O)c1cccc(NC(=O)NC2CCN(c3ccnc(Nc4ccc(OC)cc4)n3)C2)c1 (centres unmarked) [GSK1379746],%Inh,[1],26%
same,%Inh,[2],0%
same,%Inh,[3],0%
same,%Inh,[4],4%
same,%Inh,[5],11%
same,%Inh,[6],8%
same,%Inh,[7],0%
same,%Inh,[8],0%
same,%Inh,[9],0%
same,%Inh,[10],0%
same,%Inh,[11],43%
same,%Inh,[12],0%
same,%Inh,[13],0%
same,%Inh,[14],0%
same,%Inh,[15]; [21],12%
same,%Inh,[16],0%
same,%Inh,[17],0%
same,%Inh,[18],0%
same,%Inh,[19],0%
same,%Inh,[20],0%
CNc1cc(-c2ccc3c(N)n[nH]c3c2)nc(N)n1 [GSK2224810],%Inh,[1],15%
same,%Inh,[2],16%
same,%Inh,[3],0%
same,%Inh,[4],2%
same,%Inh,[5],7%
same,%Inh,[6],20%
same,%Inh,[7],9%
same,%Inh,[8],0%
same,%Inh,[9],6%
same,%Inh,[10],0%
same,%Inh,[11],10%
same,%Inh,[12],0%
same,%Inh,[13],0%
same,%Inh,[14],6%
same,%Inh,[15]; [21],0%
same,%Inh,[16],61%
same,%Inh,[17],0%
same,%Inh,[18],14%
same,%Inh,[19],0%
same,%Inh,[20],18%
Cc1ccccc1Cn1ccn2c(=O)cc(N3CCOCC3)nc12 [GSK2269905],%Inh,[1],10%
same,%Inh,[2],2%
same,%Inh,[3],0%
same,%Inh,[4],0%
same,%Inh,[5],14%
same,%Inh,[6],26%
same,%Inh,[7],1%
same,%Inh,[8],4%
same,%Inh,[9],0%
same,%Inh,[10],0%
same,%Inh,[11],26%
same,%Inh,[12],0%
same,%Inh,[13],0%
same,%Inh,[14],2%
same,%Inh,[15]; [21],15%
same,%Inh,[16],0%
same,%Inh,[17],0%
same,%Inh,[18],0%
same,%Inh,[19],0%
same,%Inh,[20],9%
